Shown are actives, neighbours in structure and some others; about 3.8% of the full set was active somewhere.
697 NFkB inh = inhibitors of PMA/ionomycin-induced NF-kB reporter, 697 cells, primary screen, B-cell NF-kB inhibitor project, cell-based, luminescence, uHTS; 697 B-cell NF-kB luciferase reporter, 16 h; inhibition, % at 4 µM; 330,000 compounds, 0.33% hits; in the data active = inhibition above about 35%
Shn3 inh set2 = reduction of Shn3 3'UTR firefly luciferase signal, primary screen, Schnurri-3 inhibitor project, cell-based, Clone20 osteoblasts, set 2; 360,000 compounds, 0.52% hits; Clone20 osteoblast Shn3 3'UTR firefly luciferase, 24 h; AID 588674, 2011; inhibition, % at 12.5 µM;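 active = mean inhibition of at least 75% with every replicate also reaching 75%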;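 also: 0% = median of neutral control wells and 100% = pilot-screen positive control compound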
Jurkat NFkB inh = inhibitors of induced NF-kB luciferase reporter, primary screen, TCR NF-kB activation inhibitor project, cell-based, luminescence, uHTS; AID 435003, 2010; inhibition, % at 4 µM; Jurkat, PMA/ionomycin-induced NF-kB luciferase reporter; 330,000 compounds, 0.53% hits; in the data active = inhibition above about 50%
Gli-Sufu block = Gli-Sufu pathway antagonists, primary screen, luciferase luminescence, Sufu-KO-LIGHT cells, uHTS. Sufu-KO-LIGHT fibroblasts, Gli luciferase reporter luminescence. inhibition, % at 5 µM. 340,000 compounds, 0.74% hits. AID 588413, 2011;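 active = inhibition above about 55%, limit read from the data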;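 also: 0% = DMSO-treated cells and 100% = wells with medium but no cells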
Mdm2-MdmX inh = inhibitors of human Mdm2-MdmX association, primary screen, cell-based, luminescence, split luciferase, SaOS-2, uHTS; Protein Mdm4 (Homo sapiens) + E3 ubiquitin-protein ligase Mdm2 (Homo sapiens), …; SaOS-2 split-luciferase Mdm2/MdmX complementation; inhibition, % at 8 µM; 330,000 compounds, 3% hits;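 active = inhibition of at least 50% at 8 µM in the primary screen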
Target sequence (O15151 whole entry, looked up): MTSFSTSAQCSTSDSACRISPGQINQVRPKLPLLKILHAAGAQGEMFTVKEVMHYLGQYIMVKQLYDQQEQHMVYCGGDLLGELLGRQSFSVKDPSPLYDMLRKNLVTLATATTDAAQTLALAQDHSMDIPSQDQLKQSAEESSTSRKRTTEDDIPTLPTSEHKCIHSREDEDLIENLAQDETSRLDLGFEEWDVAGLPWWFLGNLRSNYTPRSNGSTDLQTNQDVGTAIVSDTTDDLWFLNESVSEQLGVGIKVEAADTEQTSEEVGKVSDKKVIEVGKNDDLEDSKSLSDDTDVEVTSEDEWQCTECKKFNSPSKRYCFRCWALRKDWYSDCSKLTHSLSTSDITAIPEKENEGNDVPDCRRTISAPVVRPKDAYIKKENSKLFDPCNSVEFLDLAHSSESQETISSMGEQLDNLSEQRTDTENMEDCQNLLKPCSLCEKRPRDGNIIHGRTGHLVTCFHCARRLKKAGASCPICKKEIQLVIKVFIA
Target sequence (Q00987 whole entry, looked up): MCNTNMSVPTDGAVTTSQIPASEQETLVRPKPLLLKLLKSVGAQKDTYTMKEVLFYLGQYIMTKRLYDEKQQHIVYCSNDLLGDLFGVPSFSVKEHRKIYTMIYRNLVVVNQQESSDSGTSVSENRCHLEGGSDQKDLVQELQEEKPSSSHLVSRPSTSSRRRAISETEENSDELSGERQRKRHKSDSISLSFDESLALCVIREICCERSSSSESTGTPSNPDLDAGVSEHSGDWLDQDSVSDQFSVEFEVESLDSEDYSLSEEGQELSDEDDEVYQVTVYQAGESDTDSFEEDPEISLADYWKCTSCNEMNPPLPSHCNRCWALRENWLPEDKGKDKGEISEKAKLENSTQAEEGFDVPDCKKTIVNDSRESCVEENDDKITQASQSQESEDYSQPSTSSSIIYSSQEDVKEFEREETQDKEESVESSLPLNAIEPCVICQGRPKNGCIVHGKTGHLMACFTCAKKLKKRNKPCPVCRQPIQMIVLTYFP
Gli-Sufu confirm = Gli-SUFU pathway antagonists, confirmation, single concentration, luciferase luminescence, Sufu-KO-LIGHT cells. shares compounds with Gli-Sufu block. Gli luciferase reporter. inhibition, % at 5 µM. 2,500 compounds, 40% hits. AID 602428, 2012;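 active = mean inhibition at 5 µM reaching about 45%, limit read from the data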;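 also: plate controls were DMSO-treated cells for no effect and wells lacking cells for full effect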
Gli cytotox = cytotoxicity in Sufu-KO-LIGHT cells, confirmation, cytotoxicity control for Gli-SUFU antagonist project, cell-based, ATP luminescence, single concentration; AID 651994, 2013; cytotoxicity, % at 5 µM; 2,500 compounds, 32% hits; shares compounds with Gli-Sufu block;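 active = mean cytotoxicity at 5 µM above about 25%, limit read from the data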;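 also: cells exposed to compound overnight for roughly 16 to 18 hours; plate controls were DMSO wells with cells for no effect and medium without cells for full effect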
Wnt3a counter = Wnt3a reporter signal inhibition, confirmation, counter-screen for Gli-SUFU antagonist project, Wnt-LIGHT cells, luminescence, single concentration. 2,500 compounds, 20% hits. Wnt3a-driven luciferase reporter. shares compounds with Gli-Sufu block. inhibition, % at 6.25 µM. AID 651995, 2013;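 active = mean inhibition above about 25%, limit read from the data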
Active calls of the source: *.

`COc1ccc2cc3cc(C(=O)N4CCN(C5CCCCC5)CC4)oc3nc2c1` gave 697 NFkB inh 19, Shn3 inh set2 -7, Jurkat NFkB inh 0, Gli-Sufu block 53, Mdm2-MdmX inh 13, Gli-Sufu confirm 26, Gli cytotox 36* and Wnt3a counter -23.
O=C(O)CSc1nnc2c(n1)[nH]c1ccccc12 was read as 697 NFkB inh -22, Shn3 inh set2 -19, Jurkat NFkB inh -39, Gli-Sufu block 4 and Mdm2-MdmX inh -30.
Screening COC(=O)c1sccc1NC(=S)N1CCN(c2cc(C)ccc2C)CC1 returned 697 NFkB inh 11, Shn3 inh set2 29, Jurkat NFkB inh 26, Gli-Sufu block 3 and Mdm2-MdmX inh 21.
For CCOc1cc(/C=N/NC(=O)c2c(-c3ccccc3)noc2C)ccc1O the results were 697 NFkB inh 13, Shn3 inh set2 -9, Jurkat NFkB inh 4, Gli-Sufu block -1 and Mdm2-MdmX inh 3.
CCOC(=O)c1c(NC(=O)c2nn(CC)cc2Br)c(C#N)nn1-c1ccccc1 was read as 697 NFkB inh -10, Shn3 inh set2 13, Jurkat NFkB inh 5, Gli-Sufu block 7 and Mdm2-MdmX inh -29.
Screening COc1cccc(N(C(=O)c2snc(C(N)=O)c2N)C(C(=O)NCC2CCCO2)c2cccs2)c1 (stereo not given) returned 697 NFkB inh 10, Shn3 inh set2 4, Jurkat NFkB inh 0, Gli-Sufu block -3 and Mdm2-MdmX inh -18.
`CCCNc1nc2c(c(=O)n(C)c(=O)n2C)n1Cc1cccc(C)c1` gave 697 NFkB inh -9, Shn3 inh set2 96*, Jurkat NFkB inh 28, Gli-Sufu block 65*, Mdm2-MdmX inh 26, Gli-Sufu confirm 59*, Gli cytotox 20 and Wnt3a counter 31*.
`O=C(C1CCN(CCCc2ccccc2)CC1)N(CCc1ccccc1)Cc1ccccc1` gave 697 NFkB inh -4, Shn3 inh set2 75, Jurkat NFkB inh 3, Gli-Sufu block 56*, Mdm2-MdmX inh 41, Gli-Sufu confirm 15, Gli cytotox 24 and Wnt3a counter -43.
`C/C(=N\O)C(C)(C)Nc1ccccc1F` gave 697 NFkB inh 4, Shn3 inh set2 -4, Jurkat NFkB inh -1, Gli-Sufu block 96*, Mdm2-MdmX inh -13, Gli-Sufu confirm 10, Gli cytotox 13 and Wnt3a counter -27.
For CC1(C)C(=O)Nc2ccccc2N1C(=O)COC(=O)Cc1ccccc1F the results were 697 NFkB inh 1, Shn3 inh set2 -1, Jurkat NFkB inh 4, Gli-Sufu block -1 and Mdm2-MdmX inh 0.
For CCN(CC)S(=O)(=O)c1ccc(N2CCN(c3ccccc3OC)CC2)c(N)c1 the results were 697 NFkB inh 2, Shn3 inh set2 76, Jurkat NFkB inh 16, Gli-Sufu block 66*, Mdm2-MdmX inh 8, Gli-Sufu confirm 78*, Gli cytotox 28* and Wnt3a counter 32*.
COc1ccc(N(CC(=O)NCc2ccc(F)cc2)C(=O)CCC(=O)Nc2ccccn2)cc1 was read as 697 NFkB inh -8, Shn3 inh set2 1, Jurkat NFkB inh -29, Gli-Sufu block 69*, Mdm2-MdmX inh 6, Gli-Sufu confirm 16, Gli cytotox 22 and Wnt3a counter -26.
`C=CCOc1ccccc1CNCCc1ccc(S(N)(=O)=O)cc1` gave 697 NFkB inh 5, Shn3 inh set2 -21, Jurkat NFkB inh -2, Gli-Sufu block 10 and Mdm2-MdmX inh 24.
For CCNc1nc(OC)nc(SCC(=O)Nc2ccccc2)n1 the results were 697 NFkB inh -16, Jurkat NFkB inh 23, Gli-Sufu block 7 and Mdm2-MdmX inh 24.
`O=C(O)c1cccc2c1C(=O)c1ccc(N3CCN(Cc4ccc5c(c4)OCO5)CC3)cc1S2(=O)=O` gave Shn3 inh set2 -28.
Screening CC1CCCC(=NNC(=O)C2COc3ccccc3O2)C1 (stereo not given) returned 697 NFkB inh 7, Shn3 inh set2 -2, Jurkat NFkB inh -22, Gli-Sufu block -1 and Mdm2-MdmX inh 3.
`CNc1ccccc1C(C)(C)c1cc(-c2cccc(Br)c2)no1` gave 697 NFkB inh -34, Shn3 inh set2 86*, Jurkat NFkB inh 31, Gli-Sufu block 71*, Mdm2-MdmX inh 20, Gli-Sufu confirm 75*, Gli cytotox 17 and Wnt3a counter 26*.
`CCN(CC)C(=O)c1ccc(S(=O)(=O)N2CCC(c3nc4ccccc4s3)CC2)cc1` gave 697 NFkB inh -22, Shn3 inh set2 82, Jurkat NFkB inh 33, Gli-Sufu block 59*, Mdm2-MdmX inh 6, Gli-Sufu confirm 42, Gli cytotox 10 and Wnt3a counter 3.
For CCC(C)NC(=O)c1ccc([N+](=O)[O-])c(Cl)c1 (stereo not given) the results were 697 NFkB inh 11, Shn3 inh set2 -3, Jurkat NFkB inh 9, Gli-Sufu block -1 and Mdm2-MdmX inh 5.
Screening Cc1ccc(S(=O)(=O)N2CCN(C(=O)C3CCN(c4ncnc5sc(C)c(C)c45)CC3)CC2)c(C)c1 returned Shn3 inh set2 92*, Gli-Sufu block 67*, Gli-Sufu confirm 60*, Gli cytotox 6 and Wnt3a counter -42.
For Cc1ccc(Cl)cc1N1CCN(C(=O)CSc2nnc3n2C(C)(C)Cc2ccccc2-3)CC1 the results were 697 NFkB inh -5, Shn3 inh set2 77, Jurkat NFkB inh 29, Gli-Sufu block 61*, Mdm2-MdmX inh 47, Gli-Sufu confirm 60*, Gli cytotox 20 and Wnt3a counter 8.
`CC(C)N(C)c1ncnc2c1ncn2[C@H]1CN(CCc2ccccc2)C[C@@H](CO)O1` gave Shn3 inh set2 -8.
`O=c1c2ccccc2c2ccccc2c(=O)n1Nc1ccccc1` gave Shn3 inh set2 10.
For O=C(/C=C/c1ccccc1Cl)Nc1cccc(S(=O)(=O)NC2=NCCCCC2)c1 the results were 697 NFkB inh -18, Shn3 inh set2 1, Jurkat NFkB inh -1, Gli-Sufu block 51, Mdm2-MdmX inh 13, Gli-Sufu confirm 12, Gli cytotox 10 and Wnt3a counter -151.
